# Several values for one entry are separate records, joined by “and”; a condition that tells them apart may be missing. Identical values can stand only once. Inconclusive results are not listed. For some assays here: Measured potencies and affinities stand elsewhere. Activity calls are given as the source filed them. Unless noted, no cut-off is given here; in the data, nearly all actives have AC50 up to about 26 µM.
# How the values were obtained:
# [1] = test system: Hepatitis C virus NS3 helicase; assay: blockers of NS3h binding to ssDNA – biochemical, fluorescence polarization, LOPAC1280 library, primary screen (AID 687035; in the data active = inhibition above about 37%); settings: Purified HCV NS3 helicase, Cy5-dT15 ssDNA binding fluorescence polarization; stronger effect = higher value; concentration not given here
# [2] = compounds altering Cy5-DNA-NS3h complex signal – biochemical, LOPAC1280, artefact control for HCV NS3 helicase inhibitor project (AID 687037; call rule not given here); settings: Cy5-DNA-NS3h complex fluorescence interference counterscreen
# [3] = viability loss in pontine glioma line – cell-based, JHH-DIPG-1, MIPE4.0, CellTiter-Glo, qHTS, dose response (AID 1347062; cut-off not given, nearly all actives have AC50 up to about 27 µM); settings: JHH-DIPG-1 viability, CellTiter-Glo ATP luminescence
# [4] = blockers of cellular phospholipid synthesis – cell-based, LOPAC library, screen 4, primary screen (AID 1347384; call rule not given here); settings: animal cells, phospholipid biosynthesis inhibition screen; at 10 µM
# [5] = restoration of touch response, mutant HTT neurons – whole organism, C. elegans mechanosensory neurons, N-terminal huntingtin (AID 1599); settings: C. elegans polyQ-huntingtin mechanosensory neurons, stronger effect = higher value
# [6] = GFP-Q80 aggregate reduction, neuronal-like cells, cell-based, NGF-treated PC12, GFPQ80 (AID 1614); settings: PC12 NGF-treated GFP-polyQ80 inclusion reduction;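 note: lower means fewer inclusions and 0 means no inclusions at all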
# [7] = 75Q-TubH aggregate inhibition, S. cerevisiae, yeast (AID 1616); settings: S. cerevisiae 75Q-TubH polyglutamine aggregation suppression; stronger effect = higher value
# [8] = compounds altering viability of human ES cells (AID 493140; call rule not given here;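 note: cells exposed to compounds for four days before counting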); settings: human embryonic stem cell survival screen; stronger effect = higher value
# [9] = viability loss in pontine glioma line – cell-based, SU-DIPG-XVII, MIPE5.0, CellTiter-Glo, qHTS, dose response (AID 1347060); settings: CellTiter-Glo ATP luminescence;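 for AC50: cells exposed to compound for 48 hours before viability readout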
# [10] = viability loss in pontine glioma line – cell-based, SU-DIPG-XIII, MIPE4.0, CellTiter-Glo, qHTS, dose response (AID 1347061; cut-off not given, nearly all actives have AC50 up to about 37 µM;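 note: cells exposed to compound for 48 hours before readout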); settings: CellTiter-Glo ATP luminescence
# [11] = viability loss in pontine glioma line – cell-based, SU-DIPG-IV, MIPE4.0, CellTiter-Glo, qHTS, dose response (AID 1347063; cut-off not given, nearly all actives have AC50 up to about 30 µM;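 note: compound exposure lasted 48 hours before the viability readout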); settings: CellTiter-Glo ATP luminescence
# [12] = viability loss in pontine glioma line – cell-based, SU-DIPG-XXV, MIPE5.0, CellTiter-Glo, qHTS, dose response (AID 1347065); settings: CellTiter-Glo ATP luminescence;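 note: cells exposed to compound for 48 hours before ATP readout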
# [13] = growth inhibition of DIPG cells – cell-based, MIPE4.0 library, CellTiter-Glo luminescence, qHTS (AID 1347066; cut-off not given, nearly all actives have AC50 up to about 30 µM;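 note: cells exposed to compound for 48 hours before readout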); settings: SU-DIPG-VI viability, CellTiter-Glo ATP luminescence
# [14] = JHH-DIPG-1 glioma cell viability, MIPE5.0 library, CellTiter-Glo luminescence, qHTS (AID 1347067); settings: JHH-DIPG-1 glioma viability, CellTiter-Glo ATP luminescence;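 note: cells exposed to compound for 48 hours before readout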
# [15] = growth inhibition of DIPG cells – cell-based, MIPE5.0 library, qHTS (AID 1347068; cut-off not given, nearly all actives have IC50 up to about 30 µM); settings: SU-DIPG-XXV viability
# [16] = growth inhibition, single agents and combos, LFS_MB_1R, cell-based, cisplatin or BGB combos, synergistic combos for chromothripsis tumors (AID 1671452; in the data active = inhibition above about 80%;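 note: cells exposed for 96 hours before readout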); settings: LFS_MB_1R medulloblastoma cells, stronger effect = higher value
# [17] = growth inhibition, MDA-MB-436, cell-based, BGB or cisplatin combos, synergistic combos for chromothripsis tumors (AID 1671458; call rule not given here;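 note: cells exposed for 96 hours; 0% = vehicle DMSO and 100% = killing by high DMSO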); settings: MDA-MB-436 breast carcinoma growth inhibition, drug combinations, stronger effect = higher value
# [18] = BT084 cell growth, single and combined drugs, ICGC_MB145, cisplatin and BGB IC40 combos (AID 1671461; in the data active = inhibition above about 80%;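 note: cells exposed to drugs for 96 hours; 0% = vehicle DMSO and 100% = high DMSO full killing control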); settings: BT084 medulloblastoma cells, drug combinations, stronger effect = higher value
# [19] = RCMB18 cell growth, single agent and combined, cisplatin and BGB IC40 combos (AID 1671462; in the data active = inhibition above about 80%;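 note: cells exposed to compound for four days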); settings: RCMB18 medulloblastoma cells, stronger effect = higher value
# [20] = CRL1545 cell growth, single agent and combined, cisplatin and BGB IC20 combos (AID 1671464; in the data active = inhibition above about 80%;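 note: cells exposed to compound for 96 hours before readout; 0% = vehicle DMSO and 100% = high DMSO killing control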); settings: CRL1545 osteosarcoma cells, stronger effect = higher value
# [21] = measured here: combination with BGB IC40, at 0.05 µM
# [22] = measured here: combination with cisplatin, at 0.5 µM
# [23] = measured here: combination with cisplatin, at 5 µM
# [24] = measured here: BGB combination, at 0.5 µM
# [25] = measured here: BGB combination, at 5 µM
# [26] = measured here: cisplatin combination, at 0.5 µM
# [27] = measured here: cisplatin combination, at 5 µM
# [28] = cisplatin combination, at 0.5 µM
# [29] = measured here: BGB IC40 combination 0.05 uM, at 0.05 µM
# [30] = measured here: BGB IC40 combination, at 0.05 µM
# [31] = measured here: with BGB IC20 combination, at 0.5 µM
# [32] = measured here: with cisplatin IC20 combination, at 0.5 µM
compound,measurement,setting,value
COc1ccccc1OCCNCC(O)COc1cccc2[nH]c3ccccc3c12 (stereo not given),inhibition,[1],-2% (inactive)
same,fluorescence ratio (interference),[2],1 (inactive)
same,outcome,[3],inactive
same,outcome,[4],inactive
NNCCc1ccccc1,rescue above control,[5],-3.55
same,inclusion score,[6],2
same,aggregation suppression score,[7],1.47
same,survival,[8],9.5 (inactive)
same,inhibition,[1],-1% (inactive)
same,fluorescence ratio (interference),[2],0.9 (inactive)
same,outcome,[9],inactive
same,AC50,[10],9.35 µM (active)
same,outcome,[3],inactive
same,AC50,[11],13.2 µM (active)
same,outcome,[12],inactive
same,outcome,[13],inactive
same,outcome,[14],inactive
same,outcome,[15],inactive
same,outcome,[4],inactive
OC(Cn1cncn1)(Cn1cncn1)c1ccc(F)cc1F,rescue above control,[5],-3.31
same,inclusion score,[6],2
same,aggregation suppression score,[7],0.253
same,outcome,[9],inactive
same,outcome,[10],inactive
same,outcome,[3],inactive
same,outcome,[11],inactive
same,outcome,[12],inactive
same,outcome,[13],inactive
same,outcome,[14],inactive
same,outcome,[15],inactive
O=C(O)c1cccnc1,rescue above control,[5],2.74
same,inclusion score,[6],2
same,aggregation suppression score,[7],1.88
same,survival,[8],4 (inactive)
same,outcome,[9],inactive
same,outcome,[10],inactive
same,outcome,[3],inactive
same,outcome,[12],inactive
same,outcome,[13],inactive
same,outcome,[14],inactive
same,outcome,[15],inactive
COc1ccc(Cl)cc1C(=O)NCCc1ccc(S(=O)(=O)NC(=O)NC2CCCCC2)cc1,inclusion score,[6],2
same,aggregation suppression score,[7],1.07
same,survival,[8],5.42 (inactive)
same,inhibition,[1],1% (inactive)
same,fluorescence ratio (interference),[2],1 (inactive)
same,outcome,[4],inactive
CCOC(=O)C1=C(C)NC(C)=C(C(=O)OC)C1c1cccc([N+](=O)[O-])c1 (stereo not given),survival,[8],5.33 (inactive)
same,inhibition,[1],-2% (inactive)
same,fluorescence ratio (interference),[2],0.9 (inactive)
same,outcome,[4],inactive
CS(=O)(=O)OCCCCOS(C)(=O)=O,rescue above control,[5],-1.18
same,inclusion score,[6],2
same,aggregation suppression score,[7],1.4
same,outcome,[9],inactive
same,outcome,[10],inactive
same,outcome,[3],inactive
same,outcome,[11],inactive
same,outcome,[12],inactive
same,outcome,[13],inactive
same,outcome,[14],inactive
same,outcome,[15],inactive
same,inhibition,[16]; at 0.5 µM,-13.7% (inactive) and -24.5% (inactive)
same,inhibition,[16]; [21],-7.13% and -11.8%
same,inhibition,[16]; [22],-41.7% and -21.3%
same,inhibition,[16]; [23],-51.5% and 4.47%
same,inhibition,[17]; at 0.5 µM,-11.8% (inactive) and -10.9% (inactive)
same,inhibition,[17]; [24],-20.7% and -8.16%
same,inhibition,[17]; [25],10.5% and 6.58%
same,inhibition,[17]; [26],-15.8% and -27%
same,inhibition,[17]; [27],-17.4% and 2.99%
same,inhibition,[18]; at 0.5 µM,3.5% (inactive) and 8.55% (inactive)
same,inhibition,[18]; [28],-11.9% and 10.4%
same,inhibition,"[18]; cisplatin combination, at 5 µM",13.1% and -35.4%
same,inhibition,[18]; [29],-26.6% and 22.9%
same,inhibition,"[18]; single agent, at 5 µM",10.9% and -3.7%
same,inhibition,[19]; at 0.5 µM,-11.1% (inactive) and -2.44% (inactive)
same,inhibition,"[19]; cisplatin combo, at 5 µM",-65.6% and 7.8%
same,inhibition,[19]; [30],-1.43% and 7.53%
same,inhibition,[19]; [22],-15.9% and -14.5%
same,inhibition,"[19]; single agent, at 5 µM",-7.92% and -9.74%
same,inhibition,[20]; at 0.5 µM,-1.43% (inactive) and -28.8% (inactive)
same,inhibition,[20]; [31],-7.16% and 14.9%
same,inhibition,[20]; [32],-0.178% and -50.7%
same,inhibition,"[20]; single agent, at 0.05 µM",-16.2% and -23.2%
same,inhibition,"[20]; single agent, at 5 µM",-7.55% and 21.7%
COCCOC(=O)C1=C(C)NC(C)=C(C(=O)OC(C)C)C1c1cccc([N+](=O)[O-])c1 (stereo not given),survival,[8],3 (inactive)
same,inhibition,[1],-4% (inactive)
same,fluorescence ratio (interference),[2],0.9 (inactive)
same,outcome,[4],inactive
NS(=O)(=O)c1cc2c(cc1Cl)NCNS2(=O)=O,rescue above control,[5],7.5
same,inclusion score,[6],2
same,aggregation suppression score,[7],0.805
same,survival,[8],7.5 (inactive)
same,inhibition,[1],-1% (inactive)
same,fluorescence ratio (interference),[2],1 (inactive)
same,outcome,[9],inactive
same,outcome,[10],inactive
same,outcome,[3],inactive
same,outcome,[11],inactive
same,outcome,[12],inactive
same,outcome,[13],inactive
same,outcome,[14],inactive
same,outcome,[15],inactive
same,outcome,[4],inactive
O=C(O)CCCc1ccccc1,inhibition,[16]; at 0.5 µM,-18.6% (inactive)
same,inhibition,[16]; [21],-25.4%
same,inhibition,[16]; [22],-26.8%
same,inhibition,[16]; [23],-16.2%
same,inhibition,[17]; at 0.5 µM,-11.5% (inactive)
same,inhibition,[17]; [24],-6.89%
same,inhibition,[17]; [25],-6.08%
same,inhibition,[17]; [26],-24.1%
same,inhibition,[17]; [27],-11.2%
same,inhibition,[18]; at 0.5 µM,-24.2% (inactive)
same,inhibition,[18]; [28],2.11%
same,inhibition,"[18]; cisplatin combination, at 5 µM",-2.13%
same,inhibition,[18]; [29],-5.38%
same,inhibition,"[18]; single agent, at 5 µM",-9.5%
same,inhibition,[19]; at 0.5 µM,-15.3% (inactive)
same,inhibition,"[19]; cisplatin combo, at 5 µM",-6.28%
same,inhibition,[19]; [30],-18%
same,inhibition,[19]; [22],-7.69%
same,inhibition,"[19]; single agent, at 5 µM",28.4%
same,inhibition,[20]; at 0.5 µM,-23.7% (inactive)
same,inhibition,[20]; [31],-4.31%
same,inhibition,[20]; [32],-36.4%
same,inhibition,"[20]; single agent, at 0.05 µM",-12.3%
same,inhibition,"[20]; single agent, at 5 µM",9.33%
N[C@@H](Cc1cc(I)c(Oc2cc(I)c(O)c(I)c2)c(I)c1)C(=O)O,outcome,[9],inactive
same,outcome,[10],inactive
same,outcome,[3],inactive
same,outcome,[12],inactive
same,outcome,[14],inactive
same,outcome,[15],inactive
CCCCNc1cc(C(=O)O)cc(S(N)(=O)=O)c1Oc1ccccc1,rescue above control,[5],-11.4
same,inclusion score,[6],2
same,aggregation suppression score,[7],1.32
same,survival,[8],12.6 (inactive)
same,inhibition,[1],-3% (inactive)
same,fluorescence ratio (interference),[2],0.9 (inactive)
same,outcome,[9],inactive
same,outcome,[10],inactive
same,outcome,[3],inactive
same,outcome,[11],inactive
same,outcome,[12],inactive
same,outcome,[13],inactive
same,outcome,[14],inactive
same,outcome,[15],inactive
same,outcome,[4],inactive
CC1Cc2ccccc2N1NC(=O)c1ccc(Cl)c(S(N)(=O)=O)c1 (stereo not given),rescue above control,[5],19
same,inclusion score,[6],2
same,aggregation suppression score,[7],1.3
same,outcome,[9],inactive
same,outcome,[10],inactive
same,outcome,[3],inactive
same,outcome,[11],inactive
same,outcome,[14],inactive
same,outcome,[15],inactive
CC1=C(/C=C/C(C)=C/C=C/C(C)=C/C(=O)O)C(C)(C)CCC1,rescue above control,[5],3.71
same,aggregation suppression score,[7],0.795
same,survival,[8],12.6 (inactive) and 136 (inactive)
same,inhibition,[1],-1% (inactive)
same,fluorescence ratio (interference),[2],0.9 (inactive)
same,outcome,[3],inactive
same,outcome,[14],inactive
same,outcome,[15],inactive
same,outcome,[4],inactive
O=c1[nH]cnc2[nH]ncc12,rescue above control,[5],2.94
same,inclusion score,[6],2
same,aggregation suppression score,[7],1.87
same,inhibition,[1],-4% (inactive)
same,fluorescence ratio (interference),[2],0.9 (inactive)
same,outcome,[9],inactive
same,outcome,[10],inactive
same,outcome,[3],inactive
same,outcome,[11],inactive
same,outcome,[13],inactive
same,outcome,[14],inactive
same,outcome,[15],inactive
same,outcome,[4],inactive
CCc1cc(C(N)=S)ccn1,rescue above control,[5],-3.77
same,inclusion score,[6],2
same,aggregation suppression score,[7],1.09
same,survival,[8],9.25 (inactive)
same,outcome,[9],inactive
same,outcome,[10],inactive
same,outcome,[3],inactive
same,outcome,[11],inactive
same,outcome,[12],inactive
same,outcome,[13],inactive
same,outcome,[14],inactive
same,outcome,[15],inactive
Oc1c(Cl)cc(Cl)c2cccnc12,aggregation suppression score,[7],-0.164
same,AC50,[9],16.6 µM (active)
same,AC50,[10],18.7 µM (active)
same,AC50,[11],26.4 µM (active)
same,AC50,[12],26.3 µM (active)
same,AC50,[13],18.7 µM (active)
same,AC50,[14],2.95 µM (active)

# Source: PubChem BioAssay
